Sampled rows, rich in hits. Any-hit rate of the full collection: about 1.7%.
GLP1R cytotox – cytotoxic in the GLP-1 receptor inverse agonist counter-screen | HEK293 cAMP-luciferase reporter cells, luminescence, 24 h | AID 624418 | Potency, µM (top dose mostly 38.3 µM), inactives show at the top dose activity change, negative = inhibition, most hits filed as inhibitors | 410,000 tested, 0.13% active;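 note: loss of luciferase light is scored as toxicity; % is set by controls: 0 for no effect and ±100 for the full control effect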
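Here, cytotoxicity is scored as loss of luminescence. The MLSMR collection was tested on cells seeded in medium containing 10% Nu serum, with a 24 hr compound exposure preceded by 12 hours of culture.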
GLP1R inv ag – GLP-1 receptor (human) inverse agonism; P43220; HEK293 GLP-1R CRE-luciferase, luminescence, 24 h; GLP-1R form is constitutively active; 410,000 tested, 1.6% active; Potency, µM (top dose mostly 38.3 µM), without a hit: at the top dose activity change, negative = inhibition, most hits filed as inhibitors; note: % is set by controls: 0 for no effect and ±100 for the full control effect; nearly all actives have a fitted effect of over 55% in size
Target sequence (P43220 whole entry, looked up): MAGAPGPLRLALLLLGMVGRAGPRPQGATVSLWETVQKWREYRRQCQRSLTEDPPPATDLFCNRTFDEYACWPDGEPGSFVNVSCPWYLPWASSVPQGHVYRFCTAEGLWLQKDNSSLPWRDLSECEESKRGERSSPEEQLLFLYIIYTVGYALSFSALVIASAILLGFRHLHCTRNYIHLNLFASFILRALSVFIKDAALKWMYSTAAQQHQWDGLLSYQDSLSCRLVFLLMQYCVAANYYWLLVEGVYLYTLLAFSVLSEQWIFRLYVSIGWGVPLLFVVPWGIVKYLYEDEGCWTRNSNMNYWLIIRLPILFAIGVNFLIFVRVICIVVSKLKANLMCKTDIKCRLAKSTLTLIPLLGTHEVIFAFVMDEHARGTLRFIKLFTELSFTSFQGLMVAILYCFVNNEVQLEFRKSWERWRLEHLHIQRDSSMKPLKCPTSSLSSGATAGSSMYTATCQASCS
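Using stably transfected HEK293 (constitutively active GLP-1R, cAMP-luciferase reporter), compounds were incubated 24 hr and luciferase measured by luminescence.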
GLP1R ag – activates the human GLP-1 receptor | P43220 | HEK293 GLP-1R CRE-luciferase, luminescence, 4-6 h; cells express a hypersensitive GLP-1R form | Potency, µM (titrated, usually from 45.6 µM), without a hit: at the top dose activation, hits mostly activators | 380,000 tested, 0.007% active | AID 624172; note: % of control where 0% means no effect
PTHR1 agonist – agonists of human PTHR1 parathyroid hormone receptor; Q03431; HEK293 GP2 PTHR1 cells, GloSensor cAMP luminescence, 1 h; Potency, µM (top dose mostly 115 µM), for inactives: at the top dose activation, actives largely listed as activators; 410,000 tested, 0.075% active; note: nearly all actives have a fitted effect of over 55% in size
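HEK-293-derived GP2 cells expressing PTHR1 and a GloSensor cAMP reporter, 3,000/well, plated overnight, given luciferin plus IBMX (each 0.5 mM as added) for 1 h at 37 °C, then compound for 1 h at 37 °C. Luminescence was read after 15 min at room temperature.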
* = called active by the depositor; i = inactive; ? = inconclusive; . = no result given; [ ] = another dose, or the depositor's remark. Calls come from the whole dose curve; as a rule, active = well fitted curve in the direction sought with a large enough effect; inconclusive = small, poorly fitted or top-dose-only effect, or another doubt; inactive = no such curve, though single readings can be large; an effect the other way counts as inactive or inconclusive. Potency is the fitted concentration of half-maximal effect.

SMILES	GLP1R cytotox	GLP1R inv ag	GLP1R ag	PTHR1 agonist
COc1cc(C(=O)OCC(=O)NC(=O)NCc2ccccc2)ccc1OC(F)F	0%	13%	1%	-7%
COc1cc(/C=N/N=C(N)N)ccc1OCc1ccc(Cl)cc1	-28%	?	-7%	-14%
Cc1cc(C)c(C)c(S(=O)(=O)NCC(=O)NCC2CCCCC2)c1C	17%	6.3µM*	13%	-23%
CN(C)CCNc1ccc(CO)c2oc3ccc(O)cc3c(=O)c12	?	10µM*	-30%	-19%
O=C(O)c1ccc(-c2nc3scc(-c4ccccc4)c3c(=O)[nH]2)cc1	5%	14%	-1%	18µM*
O=C(c1cc(-c2ccc(Br)cc2)nc2ccccc12)N1CCN(c2ccccc2O)CC1	?	2.5µM*	7%	-20%
COC(=O)c1cc(O)cc(OC)c1C(=O)c1c(O)cc(C)cc1O	3%	-6%	-2%	-49%
CCN(CC)C(=O)C1=C(C)N(Cc2ccc(F)cc2)C(=O)C(CC(=O)NC(c2ccccc2)c2ccccc2)C1 (stereo unspecified)	-27%	11µM*	4%	i
Cc1cccc(-n2ncc3c(Nc4c(C)cc(C)cc4C)ncnc32)c1	-31%	5.6µM*	.	?
Cc1cc(C)nc(-n2nc(C)cc2NC(=O)CNCc2ccccc2)n1	-1%	16%	-14%	i
CNC(=S)N/N=C(\C)c1ccc2c(c1)OCCO2	?	?	11%	-47%
CCN(Cc1ccccc1)S(=O)(=O)c1cc(C(=O)NC2CCCCCC2)ccc1OC	-7%	2.2µM*	-2%	-68%
COCCNC(=O)c1c(NC(=O)c2cc(=O)c3cc(C)cc(C)c3o2)sc2c1CCCC2	3%	4%	.	i
Cc1cccc(NC(=O)CSc2nc3c(c(=O)[nH]2)CN(Cc2ccc4c(c2)OCO4)CC3)c1C	-11%	4%	.	i
CC(C)C[C@@H](C(=O)NCc1ccco1)N1C(=O)N2CCc3c([nH]c4ccccc34)[C@@]2(C)C1=O	4%	10µM*	-1%	-15%
Cc1ccc(C)c(NC(=S)NCCSc2ccc(Cl)cc2)c1	?	?	-3%	-42%
CCOc1ccc(NS(=O)(=O)c2ccc(-c3cc(C)no3)s2)cc1	4%	-11%	.	-16%
COc1cc2[nH]c(=O)n(CCCC(=O)NCc3ccccc3Cl)c(=O)c2cc1OC	4%	-6%	-1%	-20%
CCCN(CC(=O)Nc1ccccc1C)CC(=O)Nc1ccc(Br)cc1F	-23%	10µM*	12%	i
O=C(CN1CCN(c2ccccc2Cl)CC1)NC1CCCc2ccccc21 (stereo unspecified)	1%	10µM*	3%	i
CCCCCOc1ccc(NC(=O)Cc2csc(C)n2)cc1	8%	3%	.	i
CCN(Cc1ccc(OC)c(F)c1)C(=O)CCl	-18%	3.2µM*	0%	i
CN(C)CCCNc1nc2sc3c(c2c(=O)n1CCc1ccccc1)CCCCC3	?	3.2µM*	6%	i
CCOC(=O)c1c(C)n(C)c2ccc(OCC(O)CN3CCN(C)CC3)cc12 (stereo unspecified)	9%	1%	-9%	-16%
Cc1cc(C)cc(NC(=O)Nc2ccc(-n3ccc(C(F)(F)F)n3)cc2)c1	?	2.2µM*	0%	i
SMILES	GLP1R cytotox	GLP1R inv ag	GLP1R ag	PTHR1 agonist
COc1c(Cl)cc(C(=O)Nc2ccccc2-c2ccccc2)cc1Cl	8%	10µM*	-12%	-20%
OC(COc1ccc(Cl)cc1)CN1CCN(c2ccccn2)CC1 (stereo unspecified)	10%	?	-4%	-1%
Cc1ccc(-c2nc(P(=O)(c3ccccc3)c3ccccc3)c(N3CCOCC3)o2)cc1	-30%	10µM*	4%	-29%
COc1ccc(C(=O)N/N=C/c2ccc(OC)c(COc3ccc(F)cc3F)c2)cc1	-12%	?	-15%	i
COc1ccc(C(CNC(=O)c2cc(S(=O)(=O)N3CCN(c4ccccc4)CC3)ccc2Cl)N(C)C)cc1 (stereo unspecified)	-18%	10µM*	-2%	-37%
COc1ccc2c(C(=S)N(C)CC(=O)O)cccc2c1C(F)(F)F	.	.	-4%	.
CCCCOc1ccc(C(=O)N(Cc2nc(-c3ccc(Cl)cc3)no2)C(C)C)cc1	-1%	?	.	-18%
Cc1csc(NC(=O)c2ccc(N3CCCC3=O)cc2)n1	5%	2.2µM*	-5%	-56%
